# Source: PubChem BioAssay (NCI)
# The panel holds about 79,000 compounds, 15% with a hit somewhere; the sample as a whole holds those more often. Values without a mark were called inactive. Activity calls are given as the source filed them. Cut-off read from the data, not from the text of the source: active = growth inhibition above about 70%; inactive = the rest.
# Columns and labels:
# [1] = NCI Yeast Anticancer Drug Screen. Data for the wt1 strain (AID 149);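 note: 0% = growth of vehicle-treated wt1 cultures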; conditions: S. cerevisiae wt1 strain (SPY 50644) growth inhibition, stronger effect = higher value
# In short: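 Using yeast strain wt1, compound-induced growth inhibition was determined against vehicle-treated cultures.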
# [2] = NCI Yeast Anticancer Drug Screen. Data for the rad50EPP+ strain (AID 151);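 note: 0% = growth of vehicle-treated control cultures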; conditions: S. cerevisiae rad50 mutant strain, stronger effect = higher value
# In short: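 One strain with a rad50 alteration (rad50EPP+) was compound-treated, its growth then compared to that of vehicle controls.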
# [3] = NCI Yeast Anticancer Drug Screen. Data for the mgt1 strain (AID 153); conditions: S. cerevisiae mgt1 mutant growth inhibition, stronger effect = higher value
# In short: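 After exposure of the mgt1 yeast mutant to compound, growth was measured and reported as inhibition compared with vehicle controls.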
# [4] = NCI Yeast Anticancer Drug Screen. Data for the rad50 strain (AID 155);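 note: 0% = growth of vehicle-only cultures of the same strain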; conditions: S. cerevisiae rad50 strain growth inhibition, stronger effect = higher value
# In short: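 Relative growth inhibition (compound vs vehicle) was measured in yeast with a defined repair-gene alteration.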
# [5] = NCI Yeast Anticancer Drug Screen. Data for the mec2-1 strain (AID 157); conditions: S. cerevisiae mec2-1 strain, stronger effect = higher value
# In short: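 Test agents were screened against the mec2-1 yeast strain, with defined DNA repair or cell cycle alteration. Growth was scored as inhibition against vehicle-only controls.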
# [6] = NCI Yeast Anticancer Drug Screen. Data for the sgs1 mgt1 strain (AID 161);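 note: 0% = growth of cultures given vehicle only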; conditions: S. cerevisiae sgs1 mgt1 strain, stronger effect = higher value
# In short: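 Inhibition of yeast growth, normalised to vehicle-treated controls, is reported for a strain bearing genetic alterations in DNA damage repair.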
# [7] = NCI Yeast Anticancer Drug Screen. Data for the CLN2oe strain (AID 163);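 note: 0% = growth of vehicle-only control cultures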; conditions: S. cerevisiae CLN2oe strain, stronger effect = higher value
# In short: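 Here, growth inhibition in a cell-cycle-altered yeast strain after compound exposure was quantified against vehicle control growth.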
# [8] = NCI Yeast Anticancer Drug Screen. Data for the cln2 rad14 strain (AID 165);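 note: 0% = growth equal to vehicle treated cultures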; conditions: S. cerevisiae cln2 rad14 strain, stronger effect = higher value
# In short: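 Growth of compound-exposed yeast (cln2 rad14 genotype) measured and expressed as inhibition relative to vehicle.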
# [9] = NCI Yeast Anticancer Drug Screen. Data for the bub3 strain (AID 167); conditions: S. cerevisiae bub3 mutant strain, stronger effect = higher value
# In short: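 Screening used yeast with an engineered genetic alteration affecting cell cycle control. Compound-exposed cultures were compared with vehicle cultures, and reduced growth was taken as inhibition.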
# [10] = NCI Yeast Anticancer Drug Screen. Data for the wt2 strain (AID 169);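 note: 0% = growth of vehicle-treated yeast cultures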; conditions: S. cerevisiae wt2 strain growth inhibition, stronger effect = higher value
# In short: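 Genetically defined yeast strains from a DNA-repair/cell-cycle panel were used. Compound-exposed yeast growth was measured, and the inhibition was calculated relative to vehicle treatment.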
# [11] = NCI Yeast Anticancer Drug Screen. Data for the mlh1 strain (AID 171);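 note: 0% = growth of vehicle-treated control cultures of the same strain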; conditions: S. cerevisiae mlh1 strain growth inhibition, stronger effect = higher value
# In short: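 Here the genetically defined yeast mutant is grown with each compound, and the extent to which its growth falls below that of vehicle-exposed cells is reported.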
# [12] = NCI Yeast Anticancer Drug Screen. Data for the sgs1 strain (AID 173);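 note: 0% = growth of vehicle-only control cultures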; conditions: S. cerevisiae sgs1 mutant, stronger effect = higher value
# In short: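 Relative growth inhibition, referenced to vehicle, was determined in a yeast strain with a defined alteration affecting DNA damage repair or cell cycle control after compound exposure.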
# [13] = NCI Yeast Anticancer Drug Screen. Data for the mlh1 rad18 strain (AID 175); conditions: S. cerevisiae mlh1 rad18 strain growth inhibition, stronger effect = higher value
# In short: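 In this whole-cell yeast screen, a strain with altered DNA damage repair is challenged with compound, and its growth is measured against matched vehicle-treated controls.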
# [14] = NCI Yeast Anticancer Drug Screen. Data for the rad18 strain (AID 177); conditions: S. cerevisiae rad18 mutant growth inhibition, stronger effect = higher value
# In short: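 Screen uses a yeast strain with a defined lesion in DNA damage repair; compound effect is read as loss of growth compared to untreated vehicle cultures.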
# [15] = at 5.0 µM (retest, dose inferred, filed as 0.5)
# [16] = at 50.0 µM (retest, dose inferred, filed as 5.0)
structure (smiles),measurement,setting,value
Cc1c2ccccc2cc2ccccc12,growth inhibition,[1]; at 1.2 µM,-2%
same,growth inhibition,[1]; at 3.7 µM,1%
same,growth inhibition,[1]; at 11.0 µM,24%
same,growth inhibition,[1]; at 33.0 µM,93% (active)
same,growth inhibition,[1]; at 100.0 µM,98% (active)
same,growth inhibition,[2]; at 1.2 µM,52%
same,growth inhibition,[2]; at 3.7 µM,84% (active)
same,growth inhibition,[2]; at 11.0 µM,96% (active)
same,growth inhibition,[2]; at 33.0 µM,98% (active)
same,growth inhibition,[2]; at 100.0 µM,98% (active)
same,growth inhibition,[3]; at 1.2 µM,-2%
same,growth inhibition,[3]; at 3.7 µM,19%
same,growth inhibition,[3]; at 11.0 µM,73% (active)
same,growth inhibition,[3]; at 33.0 µM,99% (active)
same,growth inhibition,[3]; at 100.0 µM,99% (active)
same,growth inhibition,[4]; at 1.2 µM,4%
same,growth inhibition,[4]; at 3.7 µM,36%
same,growth inhibition,[4]; [15],16%
same,growth inhibition,[4]; at 11.0 µM,83% (active)
same,growth inhibition,[4]; at 33.0 µM,98% (active)
same,growth inhibition,[4]; [16],98% (active)
same,growth inhibition,[4]; at 50.0 µM,98.3% (active)
same,growth inhibition,[4]; at 100.0 µM,98% (active)
same,growth inhibition,[5]; at 1.2 µM,-2%
same,growth inhibition,[5]; at 3.7 µM,14%
same,growth inhibition,[5]; [15],35%
same,growth inhibition,[5]; at 11.0 µM,61%
same,growth inhibition,[5]; at 33.0 µM,99% (active)
same,growth inhibition,[5]; [16],99% (active)
same,growth inhibition,[5]; at 50.0 µM,98.6% (active)
same,growth inhibition,[5]; at 100.0 µM,99% (active)
same,growth inhibition,[6]; [15],34%
same,growth inhibition,[6]; [16],99% (active)
same,growth inhibition,[6]; at 50.0 µM,98.4% (active)
same,growth inhibition,[7]; at 1.2 µM,9%
same,growth inhibition,[7]; at 3.7 µM,29%
same,growth inhibition,[7]; at 11.0 µM,82% (active)
same,growth inhibition,[7]; at 33.0 µM,99% (active)
same,growth inhibition,[7]; at 100.0 µM,99% (active)
same,growth inhibition,[8]; [15],51%
same,growth inhibition,[8]; [16],99% (active)
same,growth inhibition,[8]; at 50.0 µM,98% (active)
same,growth inhibition,[9]; at 1.2 µM,-3%
same,growth inhibition,[9]; at 3.7 µM,7%
same,growth inhibition,[9]; [15],58%
same,growth inhibition,[9]; at 11.0 µM,49%
same,growth inhibition,[9]; at 33.0 µM,95% (active)
same,growth inhibition,[9]; [16],99% (active)
same,growth inhibition,[9]; at 50.0 µM,98.2% (active)
same,growth inhibition,[9]; at 100.0 µM,99% (active)
same,growth inhibition,[10]; at 1.2 µM,-4%
same,growth inhibition,[10]; at 3.7 µM,-1%
same,growth inhibition,[10]; at 11.0 µM,63%
same,growth inhibition,[10]; at 33.0 µM,98% (active)
same,growth inhibition,[10]; at 100.0 µM,99% (active)
same,growth inhibition,[11]; at 1.2 µM,8%
same,growth inhibition,[11]; at 3.7 µM,27%
same,growth inhibition,[11]; at 11.0 µM,86% (active)
same,growth inhibition,[11]; at 33.0 µM,99% (active)
same,growth inhibition,[11]; at 100.0 µM,99% (active)
same,growth inhibition,[12]; at 1.2 µM,-14%
same,growth inhibition,[12]; at 3.7 µM,20%
same,growth inhibition,[12]; at 11.0 µM,97% (active)
same,growth inhibition,[12]; at 33.0 µM,99% (active)
same,growth inhibition,[12]; at 100.0 µM,99% (active)
same,growth inhibition,[13]; [15],65%
same,growth inhibition,[13]; [16],99% (active)
same,growth inhibition,[13]; at 50.0 µM,97.8% (active)
same,growth inhibition,[14]; at 1.2 µM,5%
same,growth inhibition,[14]; at 3.7 µM,25%
same,growth inhibition,[14]; at 11.0 µM,76% (active)
same,growth inhibition,[14]; at 33.0 µM,98% (active)
same,growth inhibition,[14]; at 100.0 µM,98% (active)
